Screening data deposited in PubChem BioAssay by National Center for Advancing Translational Sciences (NCATS).
Sampled rows, rich in hits. Any-hit rate of the full collection: about 6.5%.
Vaccinia mCherry – qHTS for Stage-Specific Inhibitors of Vaccinia Orthopoxvirus: mCherry Reporter Primary qHTS; Vaccinia virus mCherry reporter infection, fluorescence; actives 0.63% (n = 310,000); Potency, µM (series often up to 36.5 µM), usual class: inhibitors; calls by dose curve; tested in A549 cells; also: nearly all actives have a fitted effect of over 35% in size
FMDV antiviral – High Throughput Screening for Foot and Mouth Disease Virus Antivirals; FMDV antiviral cell-based qHTS; actives 1.2% (n = 410,000); AID 1159524, 2015; Potency, µM (top dose mostly 57.9 µM), usual class: inhibitors; calls by dose curve; tested in HEK293T cells; also: read-out not given here; nearly all actives have a fitted effect of over 45% in size
Marburg entry inh – qHTS for inhibitors of binding or entry into cells for Marburg Virus. Marburg virus pseudotyped entry inhibition, cell reporter. Potency, µM (top dose mostly 37.8 µM), hits mostly inhibitors. actives 1.8% (n = 300,000). AID 540276, 2011; calls by dose curve; tested in HEK293 cells
Vaccinia Venus – qHTS for Stage-Specific Inhibitors of Vaccinia Orthopoxvirus: Venus Reporter Primary qHTS; Vaccinia virus Venus reporter expression, fluorescence; Potency, µM (series often up to 36.5 µM), actives largely listed as inhibitors; actives 0.46% (n = 330,000); calls by dose curve; tested in A549 cells; also: nearly all actives have a fitted effect of over 30% in size
LASV entry inh – qHTS for Inhibitors of binding or entry into cells for Lassa Virus; AID 540256, 2011; Potency, µM (series often up to 37.9 µM), most hits filed as inhibitors; Lassa virus pseudotype entry inhibition, cell reporter; actives 1.2% (n = 300,000); calls by dose curve; tested in HEK293 cells; also: nearly all actives have a fitted effect of over 50% in size
HCMV antiviral – qHTS Assay for inhibitors of the human cytomegalovirus (HCMV). HFF cells, HCMV-luciferase reporter, 72 h; active compounds read low. activity change, negative = inhibition, % at 57.5 µM. actives 4.5% (n = 410,000); in the data active = activity change below about -60%; inconclusive = no clear call, values can overlap the other calls; inactive = above about -39%
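Two-dose cell screen: HFF monolayers treated with compounds and infected with luciferase-expressing HCMV at 1 PFU/cell, 72 h at 37C, then lysed for luciferase measurement.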
A number is an active result.

Screening CCCCN(CC)CCNC(=O)c1cc2c(=O)[nH]c3ccc(C)cc3c2s1 returned Vaccinia mCherry inactive, FMDV antiviral inactive, Marburg entry inh 5.01µM, Vaccinia Venus inconclusive, LASV entry inh inconclusive and HCMV antiviral -64.6.
Screening O=c1c2ccccc2nc(/C=C/c2ccc(O)cc2)n1CCc1ccccc1 returned Vaccinia mCherry inconclusive, FMDV antiviral 35µM, Marburg entry inh inconclusive, Vaccinia Venus inactive, LASV entry inh 9.2µM and HCMV antiviral inconclusive.
Screening CC(Oc1ccccc1)C(=O)Nc1nc(-c2ccccn2)cs1 (centres undefined) returned Vaccinia mCherry 7.1µM, FMDV antiviral inactive, Marburg entry inh inactive, Vaccinia Venus inconclusive, LASV entry inh inactive and HCMV antiviral inconclusive.
`CCC/C(=N/NC(=O)c1nnn(-c2nonc2N)c1CN1CCCCC1)c1ccccc1` gave Vaccinia mCherry inactive, FMDV antiviral inactive, Vaccinia Venus inactive and HCMV antiviral inactive.
Screening COc1ccc(N(C)S(=O)(=O)c2cccc(C(=O)OCC(=O)c3c(N)n(C)c(=O)n(C)c3=O)c2)cc1 returned Vaccinia mCherry inactive, FMDV antiviral 22.4µM, Marburg entry inh inconclusive, Vaccinia Venus inactive, LASV entry inh inconclusive and HCMV antiviral inconclusive.
`COc1cccc(C=C2SC(=S)N(Cc3ccco3)C2=O)c1OC` gave HCMV antiviral inactive.
Screening CCCN1C(=O)/C(=C/c2ccncc2)SC1=S returned Vaccinia mCherry inactive, FMDV antiviral inactive, Marburg entry inh inactive, Vaccinia Venus inactive, LASV entry inh inactive and HCMV antiviral inactive.
`Cc1nn(-c2ccccc2)c(C)c1/C=N/NC(=O)c1cc(C(C)(C)C)[nH]n1` gave FMDV antiviral inactive, Marburg entry inh 4.47µM, Vaccinia Venus inconclusive, LASV entry inh inconclusive and HCMV antiviral inactive.
Cc1ccc(CCNC(=O)C(C)n2nc(C)c3c(C)n(-c4ccccc4)nc3c2=O)cc1 (centres undefined) was read as Vaccinia mCherry inactive, FMDV antiviral inactive, Marburg entry inh inactive, Vaccinia Venus inactive, LASV entry inh inactive and HCMV antiviral inactive.
`O=S1(=O)N[C@H](Cc2ccccc2)COc2cccc(N3CCC[C@@H]3CO)c21` gave Vaccinia mCherry inactive, FMDV antiviral inconclusive, Vaccinia Venus inactive and HCMV antiviral inactive.
CCNC(=O)COc1cccc2ccccc12 was read as FMDV antiviral inactive, Marburg entry inh inactive, LASV entry inh inactive and HCMV antiviral -69.
For Cc1ccc(C(=O)NC2CCCCC2)cc1-c1ccc(C(=O)NCC2CC2)cc1 the results were LASV entry inh 1.41µM.
For COc1ccc(NC(=O)CN2C(=O)COc3ccc(C)cc32)cc1 the results were FMDV antiviral inactive and HCMV antiviral inactive.
`COc1ccc(C=C(C#N)C(=O)c2ccccc2)cc1` gave Vaccinia mCherry inactive, FMDV antiviral inactive, Vaccinia Venus inactive and HCMV antiviral inactive.
`CC(=O)/C(C#N)=C1\NC(=O)C(Cc2ccccc2C)S1` (centres undefined) gave Vaccinia mCherry inconclusive, FMDV antiviral inactive, Marburg entry inh inconclusive, Vaccinia Venus inactive, LASV entry inh inconclusive and HCMV antiviral -82.6.
Cc1cccc(C)c1Nc1c(-c2ccccn2)nc2c(C)cccn12 was read as Vaccinia mCherry inactive, FMDV antiviral inactive, Marburg entry inh inactive, Vaccinia Venus inactive, LASV entry inh inactive and HCMV antiviral -68.8.
CC(C)NC[C@@H](O)COc1cccc2ccccc12 was read as Vaccinia mCherry inactive, FMDV antiviral inactive, Marburg entry inh 18µM, Vaccinia Venus inactive and HCMV antiviral inconclusive.
CCCC[C@H]1CN2[C@H](c3ccc(Br)cc3)[C@H](C)CC[C@H]2C(=O)O1 was read as Marburg entry inh inactive.
For O=C(Nc1ccc2c(c1)OCCO2)C1CCN(S(=O)(=O)c2cccc3nsnc23)CC1 the results were Vaccinia mCherry inactive, FMDV antiviral inactive, Marburg entry inh inactive, Vaccinia Venus inactive, LASV entry inh inactive and HCMV antiviral inactive.
`CCN1CCN(CCNC(=O)CCCn2nc(C)c3c(C)n(-c4ccc(C)cc4)nc3c2=O)CC1` gave Vaccinia mCherry inconclusive, FMDV antiviral inactive, Marburg entry inh inconclusive, Vaccinia Venus inconclusive, LASV entry inh inactive and HCMV antiviral -66.6.
COc1ccc(Cl)cc1NC(=O)c1cnc(N2CCCCC2)c2ccccc12 was read as Vaccinia mCherry inactive, FMDV antiviral inactive, Vaccinia Venus inactive, LASV entry inh inactive and HCMV antiviral inactive.
